From PubChem
ERb coact inh = inhibitors of ERβ-SRC1 coactivator interaction, primary screen, biochemical, TR-FRET, ERβ LBD, SRC-1 peptide | Estrogen receptor beta (Homo sapiens), Q92731 | TR-FRET ER-beta LBD / SRC1-Cy5 peptide binding; receptor agonist-loaded with 1 µM estradiol | inhibition, % at 25.6 µM | 86,000 tested, 1.3% active;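 active means compounds whose percent inhibition of the receptor-coactivator binding signal exceeds about 50% in the single-dose screen, limit read from the data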
Target sequence (Q92731 whole entry, looked up, the tested form may be a part): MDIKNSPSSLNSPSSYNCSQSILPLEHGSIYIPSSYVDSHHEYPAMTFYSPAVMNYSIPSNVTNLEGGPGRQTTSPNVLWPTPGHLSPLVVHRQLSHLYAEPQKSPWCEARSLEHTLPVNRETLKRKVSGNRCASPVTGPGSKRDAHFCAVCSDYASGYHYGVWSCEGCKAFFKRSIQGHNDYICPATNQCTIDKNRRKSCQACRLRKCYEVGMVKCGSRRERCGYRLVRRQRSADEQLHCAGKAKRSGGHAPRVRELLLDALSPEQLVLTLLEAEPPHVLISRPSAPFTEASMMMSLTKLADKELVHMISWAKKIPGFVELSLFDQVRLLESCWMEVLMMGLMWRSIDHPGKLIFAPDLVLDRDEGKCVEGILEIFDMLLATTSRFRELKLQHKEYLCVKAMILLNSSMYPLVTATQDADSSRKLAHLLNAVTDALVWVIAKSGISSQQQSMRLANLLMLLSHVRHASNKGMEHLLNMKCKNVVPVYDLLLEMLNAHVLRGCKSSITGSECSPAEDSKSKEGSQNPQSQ
ERa coact pot = enhancers of ERα–SRC-1 coactivator binding, primary screen, biochemical, TR-FRET, ERα LBD, low estradiol; 86,000 tested, 1.3% active; TR-FRET ERalpha-LBD/SRC-Cy5 coactivator binding, 2 h; 100 = basal binding, no effect; Estrogen receptor (Homo sapiens), P03372; coactivator binding (% of control), % at 25.6 µM; in the data active means activity above about 200%;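 further: binding measured in presence of low estradiol as agonist stimulus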
HUVEC tox IL1B = cytotoxicity in IL-1B stimulated HUVEC, primary screen, cytotoxicity control for IL-1B NFkB translocation project, imaging, Hoechst nuclear count, IL-1B stimulus; HUVEC cell count loss; 94,000 tested, 0.41% active; cell count reduction, % at 2 µM;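 active means cell count reduction more than 3 SD above the screen-wide mean, cut at about 70% in these data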
ERa SRC1 inh = ERα–SRC-1 coactivator interaction inhibitors, primary screen, biochemical, TR-FRET, ERα LBD, estradiol-bound; TR-FRET ER-alpha LBD / SRC-1 peptide; Estrogen receptor (Homo sapiens), P03372; 86,000 tested, 1.7% active; inhibition, % at 25.6 µM; in the data active means inhibition above about 50%
IL1B NFkB inh = inhibitors of IL-1B driven NFkB p65 nuclear import, primary screen, imaging, HUVEC, IL-1B stimulus, high-content imaging; 94,000 tested, 0.43% active; inhibition, % at 2 µM; HUVEC IL-1B NFkB p65 nuclear translocation imaging;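 active means inhibition above about 30% together with a positive call from visual inspection of the well image, limit read from the data; inconclusive means inhibition above a set limit but visual check negative; inactive means inhibition not above a set limit, visual check negative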;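 further: nuclear over cytoplasmic p65 intensity ratio measured by imaging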
IL1B NFkB pot = enhancers of NFkB p65 translocation in HUVEC – imaging, IL-1B stimulus, high-content imaging, primary screen | 94,000 tested, 0.3% active | activation, % at 2 µM | HUVEC IL-1B NFkB p65 nuclear translocation imaging;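 active means activation above 40%, about the mean plus 3 SD, also judged a hit on visual image review; inconclusive means activation above 40% but not a hit on visual review; inactive means activation not above 40% and no visual hit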;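 further: percent activation is computed from the nuclear over cytoplasmic p65 intensity ratio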
A number is an active result; . = inactive; ? = inconclusive; / = no result given; [ ] = another dose, or the depositor's remark. This is a sample that favours compounds with a hit; in the whole collection about 3.6% have one here.

SMILES	ERb coact inh	ERa coact pot	HUVEC tox IL1B	ERa SRC1 inh	IL1B NFkB inh	IL1B NFkB pot
CCOC(=O)C1C(C)N=C2SCC(=O)N2C1c1cccc(Br)c1 (stereo unspecified)	.	.	/	.	/	/
CCN(CC)c1ccc2cc(C(=O)Nc3cccnc3N3CCOCC3)c(=O)oc2c1	.	.	/	.	/	/
Cc1ccc(NC(=O)c2ccccc2N(C)S(C)(=O)=O)cc1C	.	.	.	.	.	.
Cc1ncsc1C(=O)NCc1ccc(N2CCCC2=O)cc1	.	.	.	.	.	.
CCn1cc(SCC(=O)NCc2ccc3c(c2)OCO3)c2ccccc21	53.1	.	/	.	/	/
O=c1oc2ccccc2n1CCn1c2ccccc2c2nc3ccccc3nc21	.	.	.	77	.	.
Cc1ccc(NC(=O)COc2ccc(/C=C3/SC(=Nc4ccccc4)N(Cc4cccnc4)C3=O)cc2)cc1	/	/	.	/	.	.
CC1CN(S(=O)(=O)c2cccc(-c3csc(-c4ccccc4)n3)c2)CC(C)O1 (stereo unspecified)	.	.	.	.	.	.
COc1ccc(/C=N/OCC(=O)N2CC3(C)CC2CC(C)(C)C3)cc1 (stereo unspecified)	/	/	.	/	.	.
Cc1ccc(NC(=O)CSc2nc3ccccc3c3nc(CCc4c(C)n[nH]c4C)nn23)cc1F	.	.	.	53.6[fluorescence artefact?]	.	.
CCCCOc1[nH]c2nc(-c3ccco3)n(Cc3ccco3)c(=N)c2c1C#N	.	.	.	.	.	.
CCOc1cc(N2CCOCC2)c(OCC)cc1NC(=O)c1cc(-c2ccco2)nc2ccccc12	.	.	/	75.4	/	/
CC(C)CC(=O)Nc1ccc2oc(-c3ccncc3)nc2c1	.	.	.	.	.	.
Cc1cc(C)n(-c2ncnc3sc4c(c23)CCCC4)n1	.	.	.	.	.	.
COc1ccc(-n2nc(C(=O)Nc3ccc(OC)c(OC)c3)c3c4ccccc4n(C)c3c2=O)cc1	.	.	.	57	.	.
CCOc1cc(OCC)cc(C(=O)O)c1	.	.	/	99[fluorescence artefact?]	/	/
COc1ccc(OC(=O)CCCN2C(=O)c3ccccc3C2=O)cc1	.	.	86	.	.	.
CC(C)CCN1CC(C(=O)N2CCN(c3ccc(F)cc3)CC2)CC1=O (stereo unspecified)	.	.	76	.	.	.
Cc1ccc(S(=O)(=O)NCCc2ccncc2)cc1	.	.	.	.	.	.
COc1cc2nc(N3CCNCC3)nc(N)c2cc1OC	.	.	.	87[fluorescence artefact?]	.	.
CCCC(=O)NCCc1ccc(S(N)(=O)=O)cc1	.	.	.	.	.	.
COc1nc(Nc2nc3ccccc3c(=O)[nH]2)nc2ccc(C)cc12	53[fluorescence artefact?]	.	/	74[fluorescence artefact?]	/	/
CCc1ccc(-c2nc(C(N)=O)c3[nH]c(=O)n(-c4ccccc4OC)c3n2)cc1	.	300[fluorescence artefact?]	.	.	.	.
COC(=O)c1cccc(COC(=O)CNC(=O)c2ccco2)c1	/	/	.	/	.	?
CCc1cc(=O)oc2cc(OCC(=O)N3CCc4ccccc43)ccc12	.	200.3[fluorescence artefact?]	/	.	/	/
SMILES	ERb coact inh	ERa coact pot	HUVEC tox IL1B	ERa SRC1 inh	IL1B NFkB inh	IL1B NFkB pot
O=C1CC(C(=O)N2CCN(c3ccc(F)cc3)CC2)CN1CCc1ccccc1 (stereo unspecified)	.	.	.	.	.	.
Cc1cc(NS(=O)(=O)c2ccc(NC(=O)CCCOc3ccc(Cl)cc3)cc2)no1	.	.	.	.	.	.
CCOC(=O)c1ccccc1NC(=O)N1CCn2c(C)ccc2C1CC (stereo unspecified)	.	.	.	.	.	.
Cc1nn(-c2ccccc2)c(Cl)c1/C=N/Nc1ccc(S(=O)(=O)Nc2ccccc2C(=O)O)cc1[N+](=O)[O-]	64	.	.	89	.	.
CCOC(=O)c1cnc(-n2nc(C)cc2C)nc1NCc1ccccc1	.	.	.	.	.	.
Cc1sc2nc(SCC(=O)NCCOCCO)n(C)c(=O)c2c1C	.	.	/	.	/	/
O=C(Nc1nc(-c2ccc3c(c2)OCCO3)cs1)c1ccc(S(=O)(=O)N2CCCCC2)cc1	.	269[fluorescence artefact?]	.	.	.	.
